The whole screen tested about 350,000 compounds, of which about 31,000 (8.9%) were called active. A call without a number means that no potency is given here. Roughly 15% stayed inconclusive and do not appear here. The sample holds actives, similar compounds and a random draw of the others, so the mix is not that of the screen. Unmarked numbers belong to inactive results. Calls come from the whole dose curve; as a rule, active = well fitted inhibition curve with a large enough effect; inconclusive = small, poorly fitted or top-dose-only effect; inactive = no such curve, though single readings can be large or run the other way.
Molecular target: Histone-lysine N-methyltransferase EHMT2 (Homo sapiens) (UniProt Q96KQ7)
Test: qHTS Assay for Inhibitors of Histone Lysine Methyltransferase G9a; note: nearly all actives have a fitted effect of over 75% in size
Details: G9a H3K9 monomethylation, AlphaScreen, 2 h; series mostly up to 59 µM
Summary of the method: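 G9a (20 nM) was preincubated 15 min with compound, then reacted 2 h at room temperature with 500 nM biotin-H3K9 peptide and 20 µM SAM. Monomethyl-H3K9 detected by AlphaScreen using anti-H3K9me1 antibody.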
Potency is the fitted concentration of half-maximal effect.

Sequence of Histone-lysine N-methyltransferase EHMT2 (Homo sapiens) (Q96KQ7 913-1193 limits assumed): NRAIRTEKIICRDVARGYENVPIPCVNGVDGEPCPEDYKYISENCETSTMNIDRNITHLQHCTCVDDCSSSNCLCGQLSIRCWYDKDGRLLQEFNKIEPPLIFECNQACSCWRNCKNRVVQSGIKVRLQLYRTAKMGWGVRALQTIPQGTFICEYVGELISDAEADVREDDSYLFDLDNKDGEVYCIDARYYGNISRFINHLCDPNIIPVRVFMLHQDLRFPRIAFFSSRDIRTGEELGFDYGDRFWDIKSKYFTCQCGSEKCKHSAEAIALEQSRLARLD

| SMILES | Potency | activity, negative = inhibition |
| --- | --- | --- |
| O=S(=O)(NC1CC1)c1ccc(Cl)cc1 | inactive | – |
| CC(NC(=O)Nc1ccc2c(c1)OCO2)c1ccncc1 (stereo not given) | 50.1 µM (active) | – |
| Cc1ccc(C)c(CNC(=O)c2cc3ccccn3n2)c1 | inactive | – |
| COc1ccc(NC(=O)CN(C)C(=O)c2n[nH]c3ccccc23)cc1 | – | -20.6% [at 102 µM] |
| CCOc1ccc(C(=O)c2cn(Cc3ccccc3OC)c3ccc(F)cc3c2=O)cc1 | inactive | – |
| O=C(COc1coc(CN2CCN(c3ccccc3)CC2)cc1=O)Nc1ccccc1F | inactive | – |
| C/C(=N/Nc1nc(-c2ccccc2)c(CC(=O)O)s1)c1ccccc1 | 1.78 µM (active) | – |
| CCCCN1C(=O)C(C)=C(C)C1OCCc1ccc(OC)c(OC)c1 (stereo not given) | – | -12% [at 0.501 µM] |
| Cc1ccc(Nc2ccccc2N)cc1 | inactive | – |
| COc1ccc(-c2nn3c(=O)cc(CN4CCN(C(=O)c5ccc(OC)c(OC)c5)CC4)nc3s2)cc1 | inactive | – |
| Cc1oc2ncn(CC(C)C)c(=O)c2c1C(=O)N1CCN(c2ccccc2F)CC1 | inactive | – |
| O=C(/C=C/c1ccc(Cl)c([N+](=O)[O-])c1)c1cccnc1 | 39.8 µM (active) | – |
| COC(=O)c1ccccc1SC1CC(=O)N(c2cccc(C)c2)C1=O (stereo not given) | 44.7 µM (active) | – |
| Cc1cc(S(=O)(=O)NC2CCCC2)ccc1-n1cnnn1 | inactive | – |
| Cc1cccc(C)c1-n1c(C)cc(/C=C2\C(=O)NN(c3ccccc3)C2=O)c1C | 15.8 µM (active) | – |
| Cc1cc(C)cc(NC(=O)Cc2csc(C)n2)c1 | inactive | – |
| Cc1ccccc1C1=NC(C(F)(F)F)(C(F)(F)F)c2c(n(-c3ccc(F)cc3)c(=O)[nH]c2=O)N1 | – | 3.46% [at 102 µM] |
| C=CCc1cccc(/C=N/NC(=O)COc2ccc(-n3cnnn3)cc2)c1O | inactive | – |
| Cc1ccc(-c2nnc3c4ccccc4c(C)nn23)cc1NC(=O)c1cccc(Br)c1 | inactive | – |
| Cc1ccc(Cl)cc1-n1ncc2c(N3CCC(C(N)=O)CC3)ncnc21 | inactive | – |
| Cc1c(-c2cccc(Cl)c2)nc2ccccc2c1C(=O)OCC(=O)N(C)C1CCS(=O)(=O)C1 (stereo not given) | inactive | – |
| Cc1ccccc1Nc1scc(-c2ccc(Br)cc2)[n+]1-c1ccccc1C | 20 µM (active) | – |
| CCc1ccc(NC(=O)C(=O)NNC(=O)c2cccs2)cc1 | inactive | – |
| Cc1ccccc1-c1nc2cc(NC(=O)c3cccc(OCCC(C)C)c3)ccc2o1 | inactive | – |
| O=C(Oc1ccc(Br)cc1C(=S)N1CCOCC1)c1cccc([N+](=O)[O-])c1 | 7.08 µM (active) | – |

| SMILES | Potency | activity, negative = inhibition |
| --- | --- | --- |
| COc1cc(Cl)c(NC(=O)CC(C)S(=O)(=O)c2cc3c(cc2C)NC(=O)CO3)c(OC)c1 (stereo not given) | inactive | – |
| Cc1[nH]c2ccccc2c1C(=O)CN1CC(C)CC(C)C1 (stereo not given) | inactive | – |
| O=C(O)c1ccc(N/N=C/c2ccc3ncccc3c2)cc1 | 10 µM (active) | – |
| CC(C)C(=O)N1CCN(CCN=CC2=C(O)CC(c3ccco3)CC2=O)CC1 (stereo not given) | 50.1 µM (active) | – |
| CN(C)CCn1c2c(c(SCC(=O)Nc3ccccc3C(F)(F)F)nc1=O)CCCC2 | – | 7.38% [at 0.501 µM] |
| CCOC(=O)c1c(C)[nH]c(C)c1S(=O)(=O)N(C)CC(=O)N1CCN(c2ccccc2)CC1 | inactive | – |
| COCCCNC(=S)N(CCN(C)C)Cc1cc2cc3c(cc2[nH]c1=O)OCCO3 | 35.5 µM (active) | – |
| Cn1c(=O)[nH]c(=O)c2c1nc(NCCc1ccccc1)n2Cc1ccc(F)cc1 | inactive | – |
| COc1ccc(F)cc1S(=O)(=O)Nc1ccc2c(c1)OCO2 | inactive | – |
| CCN(C(=O)CSc1nnc(C)n2c1cc1occc12)c1ccccc1 | inactive | – |
| CCOC(=O)N1CCN(CC(=O)Nc2ccc(F)cc2)CC1 | inactive | – |
| O=C(NCc1ccccc1Cl)C(=O)NCC1CCCN1S(=O)(=O)c1cccs1 (stereo not given) | inactive | – |
| CCOC(=O)c1c(S(=O)(=O)NCC(=O)Nc2ccc(Cl)c(C(F)(F)F)c2)c(C)n(C)c1C | inactive | – |
| CCOC(=O)N1CCN(S(=O)(=O)c2cc(Br)cc3c2N(C(=O)C2CC2)CC3)CC1 | inactive | – |
| Cc1cccc(CC(=O)N2CC(=O)Nc3ccc(F)cc3C2c2ccccc2)c1 (stereo not given) | inactive | – |
| COc1ccc(S(=O)(=O)n2cnc3ccccc32)c(C)c1 | inactive | – |
| COc1ccccc1N1CCN(C(=O)c2cc(-c3ccc(Cl)c(Cl)c3)on2)CC1 | inactive | – |
| CCOc1ccc(C2C(C(=O)Nc3ccc(Cl)cc3)=C(C)Nc3nc(C(F)(F)F)nn32)cc1 (stereo not given) | inactive | – |
| Cc1ccccc1NC(=O)Cn1c(=O)n(Cc2ccco2)c(=O)c2ccc(C(=O)NC3CCCC3)cc21 | inactive | – |
| N#CCSc1nn(-c2ccc(F)cc2)c(=S)s1 | inactive | – |
| CC1CCCCC1NC(=O)CCS(=O)(=O)c1ccc2c(c1)NC(=O)CO2 (stereo not given) | inactive | – |
| CCc1ccc(CN(Cc2ccco2)C(=O)COc2ccc(Cl)c(C)c2)cc1 | inactive | – |
| Cc1cccc(OCCSc2nc3ccc(NC(=O)COc4ccccc4C)cc3s2)c1 | inactive | – |
| CCOC(=O)/C=c1\s/c(=C\c2ccccc2OC)c(=O)n1CC(=O)N1CCOCC1 | inactive | – |
| Cc1ccc2nc(N3C(=O)C(O)=C(C(=O)c4ccco4)C3c3cccc(O)c3)sc2c1 (stereo not given) | 31.6 µM (active) | – |

Source: PubChem BioAssay AID504332 (National Center for Advancing Translational Sciences (NCATS), 2011)
